Furin inh: inhibitors of human furin; P09958; AID 463115; purified furin, fluorogenic substrate cleavage; hit rate 0.061% among 220,000; inhibition, % at 20 µM or 30 µM; in the data active means inhibition above about 25%
Pf gamet viab: P. falciparum stage V gametocyte viability inhibition. P. falciparum stage V gametocytes, ATP luminescence, 24 h. inhibition, % at 10.9 µM. hit rate 0.065% among 150,000. AID 743093;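 active means inhibition above the mean plus 3 SD of compounds within the control limits, set per campaign, cut at about 38% in these data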;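 further: 0% = DMSO wells and 100% = medium only without gametocytes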
PGE2 EP2 inh: EP2 receptor (human) inhibition. inhibition, % at 25 µM. C6 glioma cells expressing human EP2, cAMP TR-FRET; cells stimulated with saturating PGE2. P43116. AID 1422. hit rate 0.52% among 260,000;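 active means percent inhibition above 40 after rounding to a whole number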;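 further: rat C6 glioma host cells with rolipram phosphodiesterase inhibitor present; the protocol text gives 20 µM as final concentration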
Target sequence (P43116 whole entry, looked up): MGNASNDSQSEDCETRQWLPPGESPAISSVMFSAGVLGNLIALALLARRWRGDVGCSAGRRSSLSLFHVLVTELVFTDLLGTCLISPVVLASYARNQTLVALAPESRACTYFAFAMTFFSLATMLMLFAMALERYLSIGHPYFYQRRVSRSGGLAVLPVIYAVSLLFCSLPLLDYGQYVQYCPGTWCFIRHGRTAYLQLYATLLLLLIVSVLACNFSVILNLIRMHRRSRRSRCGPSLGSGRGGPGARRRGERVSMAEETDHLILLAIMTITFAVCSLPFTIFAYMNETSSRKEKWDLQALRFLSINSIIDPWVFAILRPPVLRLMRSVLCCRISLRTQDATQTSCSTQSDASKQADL
EP2 modulator: modulates human prostaglandin E2 receptor EP2 signaling | hit rate 0.83% among 260,000 | AID 940 | induction, % at 25 µM | EP2-expressing cells, cAMP HTRF FRET, PGE2 co-stimulation;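 active means compounds whose cAMP rise, as percent of the full-agonist control response, exceeds 60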;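 further: rat C6 glioma line stably carrying human EP2 under a CMV promoter; the protocol text gives 20 µM as final concentration; 100% = response of wells given 1 µM PGE2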
HSV replic up: increases HSV replication in cells; HSV replication augmentation in cells, fold increase; maximum fold increase; hit rate 0.005% among 220,000; AID 1956; in the data active means maximum fold increase above about 1.5; inconclusive means no clear call, values can overlap the other calls; tested in PC3 cells
EP2 confirm: human EP2 receptor cAMP induction, negative in counter-screens; shares compounds with EP2 modulator; C6 glioma EP2 cells, cAMP HTRF induction; plus low (about EC15) PGE2 agonist; calls only at 20 µM (by protocol); hit rate 47% among 1,300;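 active means cAMP induction above 50% in the main assay while under 30% in all four parallel counter assays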;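 further: rat C6 glioma cells stably expressing human EP2 receptor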
Starred values were filed as active, the others as inactive; ! = not confirmed by another sample. Hits are enriched below; roughly 1.4% of the tested compounds scored in any of these assays.

What do the screens show for `C=CCn1c(=O)c2c3c(sc2n2c(Nc4ccc(OC)cc4)nnc12)CCCC3`?
Furin inh: -25; PGE2 EP2 inh: 12; EP2 modulator: 75*; HSV replic up: inactive; EP2 confirm: active

What do the screens show for `CCn1c(=NC(=O)c2ccc(S(=O)(=O)N(C)C)cc2)sc2cccc(OC)c21`?
Furin inh: -14; Pf gamet viab: -2; PGE2 EP2 inh: 12; EP2 modulator: 76*; HSV replic up: inactive; EP2 confirm: inactive

Results for Cc1ccc(NC(=O)CN(C)CC(=O)Nc2ccccc2-c2ccccc2)cc1 ?
Furin inh: -23; PGE2 EP2 inh: -1; EP2 modulator: 22; HSV replic up: inactive

Results for COc1ccc(-c2nnc(N3CCC(C)CC3)c3ccccc23)cc1 ?
Furin inh: -23; Pf gamet viab: -33; EP2 modulator: 66*; EP2 confirm: inactive

How did Cc1ccc(-c2nnc(CSc3nnc(C)s3)o2)cc1 do in these assays?
Furin inh: -20; Pf gamet viab: 13; PGE2 EP2 inh: 2; EP2 modulator: -7; HSV replic up: inactive

What do the screens show for `CC1C(c2ccccc2)N(C)C(c2ccccc2)C(C)C1(O)C#Cc1ccccc1` (centres undefined)?
Furin inh: -17; Pf gamet viab: 2; PGE2 EP2 inh: 18; EP2 modulator: 66*; HSV replic up: inactive; EP2 confirm: active

How did Cc1ccn2c(Nc3ccccc3C)c(-c3ccccn3)nc2c1 do in these assays?
Furin inh: -25; Pf gamet viab: -2; PGE2 EP2 inh: 14; EP2 modulator: 66*; HSV replic up: inactive; EP2 confirm: inactive

What do the screens show for `CCOc1ccccc1CN1CCC(CO)(CCOc2ccccc2)CC1`?
Furin inh: -17; Pf gamet viab: -1; PGE2 EP2 inh: 10; EP2 modulator: -40; HSV replic up: inactive

How did Cc1cc(O)c(C=O)c2c1C(=O)Oc1c(COC(=O)/C=C/C(=O)O)c(O)c(C(=O)O)c(C)c1O2 do in these assays?
PGE2 EP2 inh: 9; EP2 modulator: 63*; EP2 confirm: active

Results for CC(C)C1=CC2=CC[C@H]3[C@](C)(CO)CCC[C@]3(C)C2CC1 (some centres undefined) ?
PGE2 EP2 inh: 3; EP2 modulator: 42

What do the screens show for `Cc1ccc(C(=O)Nc2cccc(C(F)(F)F)c2)cc1NC(=O)c1csc(-c2ccncc2)n1`?
Furin inh: -38; PGE2 EP2 inh: 28; EP2 modulator: -20; HSV replic up: inactive

How did CC(=O)NC1C(OCc2ccccc2)OC(CO)C(OC(C)=O)C1OC(C)=O (centres undefined) do in these assays?
Furin inh: 6; Pf gamet viab: -27; PGE2 EP2 inh: 12; EP2 modulator: 11; HSV replic up: inactive

How did CC(NS(=O)(=O)c1ccc(Cl)c(Cl)c1)C(=O)OCC(=O)Nc1ccc2c(c1)OCO2 (centres undefined) do in these assays?
Furin inh: -19; Pf gamet viab: -2; PGE2 EP2 inh: 0; EP2 modulator: -23; HSV replic up: inactive

What do the screens show for `FC(F)(F)c1cc(-c2ccccc2)nc(N2CCOCC2)n1`?
Furin inh: -21; Pf gamet viab: -14; PGE2 EP2 inh: 10; EP2 modulator: 65*; HSV replic up: inactive; EP2 confirm: inactive

What do the screens show for `Cc1cc(NC(=O)c2sc(Nc3ccc(F)cc3)nc2N)no1`?
Furin inh: -24; Pf gamet viab: -55; PGE2 EP2 inh: 7; EP2 modulator: -39; HSV replic up: inactive

How did c1ccc(Nc2nc(N3CCNCC3)nc(N3CCOCC3)n2)cc1 do in these assays?
Furin inh: -15; PGE2 EP2 inh: 4; EP2 modulator: 67*; HSV replic up: inactive; EP2 confirm: inactive

What do the screens show for `Cc1ccccc1N(C(=O)Cn1nnc2ccccc21)C(C(=O)NCc1ccco1)c1cccnc1` (centres undefined)?
PGE2 EP2 inh: 7; EP2 modulator: -7

Results for O=C(C[n+]1ccc2ccccc2c1)c1ccccc1 ?
Furin inh: -20; Pf gamet viab: 22; PGE2 EP2 inh: 7; EP2 modulator: 2; HSV replic up: inactive

Results for COc1ccc(OC)c(C2=Nn3c(nnc3-c3ccco3)SC2)c1 ?
Furin inh: -9; Pf gamet viab: 15; PGE2 EP2 inh: 1; EP2 modulator: 74*; HSV replic up: inactive; EP2 confirm: active

What do the screens show for `Nc1nnc(-c2ccncc2)s1`?
Furin inh: -8; Pf gamet viab: -7; PGE2 EP2 inh: 11; EP2 modulator: 20; HSV replic up: inactive

Results for Cc1cc(C)n(C(=O)CNC(=O)Cc2ccccc2)n1 ?
Furin inh: -28; PGE2 EP2 inh: 8; EP2 modulator: -95; HSV replic up: inactive

Source: PubChem BioAssay (several laboratories)
